Eleven molecules from PubChem BioAssay (NCATS) can be followed below.

Assay [1] addresses Luciferin 4-monooxygenase (Photinus pyralis) (UniProt P08659). As to the kind of experiment: Biochemical firefly luciferase enzyme assay for NPC (AID 624030).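 Also: purified P. pyralis luciferase at 10 nM with luciferin and ATP substrate; nearly all actives have a fitted effect of over 70% in size.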 A digest of the protocol:
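Purified P. pyralis luciferase at 10 nM in 50 mM Tris Acetate (final), luminescence read within 5 minutes of enzyme addition to compounds. Activity normalised to PTC124 versus DMSO; concentration-response curves classed by r2, magnitude and activity.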

Assay [2] can be described thus: S16 Schwann cell viability assay (CellTiter-Glo assay) (AID 624031).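 Also: native untransfected S16 rat Schwann cells; nearly all actives have a fitted effect of over 70% in size.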 A digest of the protocol:
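Cells were seeded at 500-750 per well in phenol red-free DMEM with 10% FBS and left overnight. Compounds or DMSO were pinned in, incubation ran 24 h at 37 °C/5% CO2, then CellTiter-Glo reagent was added and luminescence measured.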
In general terms: ATP-based viability assays read luminescence as a measure of living cells.

Assay [3] is described as follows: S16 Schwann cell PMP22 intronic element beta-lactamase assay (AID 624044; calls by dose curve; also: nearly all actives have a fitted effect of over 15% in size; also: potency is read from the fitted curve at half-maximal effect). The following applies: S16 rat Schwann cells, PMP22 element beta-lactamase FRET, 24 h; ratio activity, negative = inhibition: at 38.3 µM (top of the series). The method, boiled down:
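Rat S16 Schwann cells with beta-Lac driven by a PMP22 intronic element, compound-treated 24 h at 37 °C. LiveBLAzer FRET B/G read: 460 nm normalized to potassium clavulanate vs DMSO; 535 nm FRET as viability; concentration-effect curves classified.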

For assay [4], the system named is 7G8. The experiment in a line: qHTS profiling for inhibitors of Plasmodium falciparum proliferation (AID 504749). Also: nearly all actives have a fitted effect of over 60% in size. Also: potency is read from the fitted curve at half-maximal effect. The following applies: P. falciparum in erythrocytes, SYBR Green DNA, 72 h; series mostly up to 28.7 µM. A digest of the protocol:
(§1)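 P. falciparum-infected erythrocytes (0.3% parasitemia, 2.5% hematocrit) incubated with compound 72 h at 37 C, 5% CO2. Parasite DNA detected by SYBR Green after lysis, overnight at room temperature; normalised to 0.29 uM artemisinin and DMSO.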
For orientation: qHTS replaces the single test concentration by a dilution series.

Assay [5] concerns ATS95. The description is as above. The following applies: P. falciparum in erythrocytes, SYBR Green DNA, 72 h; series mostly up to 28.7 µM. The method, boiled down:
as §1

The subject of assay [6] is CP215. The description is as above. The following applies: P. falciparum in erythrocytes, SYBR Green DNA, 72 h; series mostly up to 28.7 µM. A digest of the protocol:
as §1

The subject of assay [7] is CP260. Described as above. The following applies: P. falciparum in erythrocytes, SYBR Green DNA, 72 h; series mostly up to 28.7 µM. A digest of the protocol: as §1
In assay [8] the test system is CP266. The description is as above. The following applies: P. falciparum in erythrocytes, SYBR Green DNA, 72 h; series mostly up to 28.7 µM. The method, boiled down: as §1
Assay [9] concerns CP291. The description is as above. The following applies: P. falciparum in erythrocytes, SYBR Green DNA, 72 h; series mostly up to 28.7 µM. The method, boiled down: as §1
The test system of assay [10] is CP297. Described as above. Conditions: P. falciparum in erythrocytes, SYBR Green DNA, 72 h; series mostly up to 28.7 µM. The method, boiled down: as §1
Assay [11] relates to CP335. The assay is described as above. The following applies: P. falciparum in erythrocytes, SYBR Green DNA, 72 h; series mostly up to 28.7 µM. The method, boiled down: as §1
Assay [12] has as its system DIV17. The description is as above. Conditions: P. falciparum in erythrocytes, SYBR Green DNA, 72 h; series mostly up to 28.7 µM. A digest of the protocol:
as §1

The test system of assay [13] is GB4. The description is as above. Conditions: P. falciparum in erythrocytes, SYBR Green DNA, 72 h; series mostly up to 28.7 µM. The method, boiled down: as §1
In assay [14] the test system is PC15. The description is as above. Conditions: P. falciparum in erythrocytes, SYBR Green DNA, 72 h; series mostly up to 28.7 µM. The method, boiled down: as §1
The test system of assay [15] is PC26. The assay is described as above. The following applies: P. falciparum in erythrocytes, SYBR Green DNA, 72 h; series mostly up to 28.7 µM. A digest of the protocol:
as §1

The subject of assay [16] is PC49. The description is as above. Conditions: P. falciparum in erythrocytes, SYBR Green DNA, 72 h; series mostly up to 28.7 µM. A digest of the protocol: as §1
The subject of assay [17] is TAB109. Described as above. Conditions: P. falciparum in erythrocytes, SYBR Green DNA, 72 h; series mostly up to 28.7 µM. The method, boiled down: as §1
In assay [18] the test system is TAB165. The description is as above. Conditions: P. falciparum in erythrocytes, SYBR Green DNA, 72 h; series mostly up to 28.7 µM. A digest of the protocol:
as §1

For assay [19], the system named is P93_24. Described as above. Conditions: P. falciparum in erythrocytes, SYBR Green DNA, 72 h; series mostly up to 28.7 µM. The method, boiled down: as §1
The test system of assay [20] is CP247. The assay is described as above. Conditions: P. falciparum in erythrocytes, SYBR Green DNA, 72 h; series mostly up to 28.7 µM. The method, boiled down: as §1

Each structure is given as a SMILES string. Several values for one entry are separate records, joined by “and”; a condition that tells them apart may be missing. Equal values may be shown once. Records with an inconclusive call do not appear. More than one record can exist for a structure, and the calls need not agree. Activity calls are given as the source filed them. Unless noted, calls follow the shape of the dose curve; as a rule, active = well fitted curve in the direction sought with a large enough effect; inconclusive = small, poorly fitted or top-dose-only effect, or another doubt; inactive = no such curve, though single readings can be large; an effect the other way counts as inactive or inconclusive.

Luciferin 4-monooxygenase (Photinus pyralis), sequence (P08659 whole entry, looked up): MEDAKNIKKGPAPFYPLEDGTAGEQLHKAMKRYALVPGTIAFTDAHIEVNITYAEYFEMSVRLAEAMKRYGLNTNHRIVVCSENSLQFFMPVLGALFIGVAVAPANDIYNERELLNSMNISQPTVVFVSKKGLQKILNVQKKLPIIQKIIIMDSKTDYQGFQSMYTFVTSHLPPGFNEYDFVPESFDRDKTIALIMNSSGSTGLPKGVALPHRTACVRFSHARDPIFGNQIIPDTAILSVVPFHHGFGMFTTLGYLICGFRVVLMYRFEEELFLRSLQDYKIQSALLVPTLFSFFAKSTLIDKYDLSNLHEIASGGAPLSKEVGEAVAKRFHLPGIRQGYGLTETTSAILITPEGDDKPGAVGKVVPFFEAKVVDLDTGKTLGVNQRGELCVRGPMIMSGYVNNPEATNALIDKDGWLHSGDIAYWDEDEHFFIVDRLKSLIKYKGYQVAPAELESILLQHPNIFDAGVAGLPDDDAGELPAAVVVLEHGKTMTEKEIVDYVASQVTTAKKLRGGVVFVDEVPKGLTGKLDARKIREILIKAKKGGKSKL

As to `CNC1=CN(O)C(c2ccccc2)=c2cc(Cl)ccc2=N1`, the Potency entry in assay [1], in assay [2], in [3], in assay [4], in assay [14] and in assay [16] was “inactive” throughout. In addition, the Potency in assay [5] was 5.01 µM (active); in assay [6], 4.26 µM (active) and 10.7 µM (active); in [7], 7.94 µM (active) and inactive; in [8] it was 4.78 µM (active); in [9], 3.38 µM (active); in [10] it was 4.26 µM (active). The Potency in [11] is 3.79 µM (active); in [12], 2.13 µM (active); in assay [13], 953 nM (active) and 15.1 µM (active); in assay [15], 4.26 µM (active); in assay [17], 3.55 µM (active); in assay [18] it was 4.47 µM (active).
`CC1CCC(O)C/C1=C\C=C1/CCCC2(C)C1CCC2C(C)/C=C/C(C)C(C)C` (stereo unspecified): the Potency result in assay [5], in assay [6], in assay [7], in assay [8], in assay [9] and in assay [14] was “inactive” throughout. For the same molecule, the Potency entry in [16], in [17] and in [18] was “inactive” each time.
On to `Clc1ccc(CS[C@@H](Cn2ccnc2)c2ccc(Cl)cc2Cl)cc1`, for which the Potency result in assay [2] and in assay [3] was “inactive” in each case. The Potency is 0.562 µM (active) in [4]; 3.55 µM (active) in [5]; 5.73 µM (active) in assay [9]; 3.22 µM (active) in [10]; 1.28 µM (active) in [11]; 5.1 µM (active) in assay [12]. Besides, the Potency is 3.61 µM (active) in [13]; 1.26 µM (active) in assay [19]; 3.55 µM (active) in assay [14]; 3.55 µM (active) in [17]; 0.708 µM (active) in [18].
Turning to `CCCSS/C(CCO)=C(/C)N(C=O)Cc1cnc(C)nc1N`, the Potency entry in [1], in assay [5], in assay [6], in assay [20], in assay [7] and in [8] was “inactive” in each case. The Potency result in assay [9], in [10], in assay [11], in assay [12], in assay [19] and in [14] was “inactive” each time. For the same molecule, the Potency result in assay [15], in assay [16] and in assay [17] was “inactive” throughout.
Consider `Cc1cc2nc3c(=O)[nH]c(=O)nc-3n(CC(O)C(O)C(O)COP(=O)(O)O)c2cc1C` (stereo unspecified), for which the Potency entry in [1], in assay [2], in [3], in [4], in [5] and in assay [6] was “inactive” throughout. Besides, the Potency entry in assay [7], in assay [8], in [9], in [10], in assay [11] and in assay [12] was “inactive” in each case. For the same molecule, the Potency result in [13], in [19], in assay [14], in assay [15], in [16] and in assay [17] was “inactive” in each case. Also, the Potency result in assay [18] is “inactive”.
`CCC(=O)O[C@]1(C(=O)CCl)[C@@H](C)CC2C3C[C@H](F)C4=CC(=O)C=CC4(C)[C@@]3(F)C(O)CC21C` (stereo partly specified): the Potency entry in [3] was “inactive”. Moreover, the Potency in assay [4] was 1.58 µM (active); in assay [5] it was 6.31 µM (active); in [6], 10.7 µM (active); in [20] it was 12.6 µM (active); in assay [7] it was 11.2 µM (active); in assay [9] it was 13.5 µM (active). Further, the Potency is 10.7 µM (active) in [10]; 10.7 µM (active) in assay [11]; 4.26 µM (active) in [12]; 7.57 µM (active) in [13]; 10 µM (active) in [19]; 8.91 µM (active) in assay [14]. Also, the Potency in [15] is 12 µM (active); in [17], 5.01 µM (active); in assay [18], 10 µM (active).
Consider `COc1cc(/C=C2\CCC/C(=C\c3ccc(O)c(OC)c3)C2=O)ccc1O`, for which, in assay [2], the Potency entry is “inactive”. The Potency in assay [3] is 25.1 µM (active); in assay [4], 2 µM (active); in [5] it was 10 µM (active); in assay [6], 15.1 µM (active); in [20], 8.91 µM (active); in [7] it was 12.6 µM (active). For the same molecule, the Potency is 13.5 µM (active) in [10]; 12 µM (active) in assay [11]; 9.53 µM (active) in [12]; 12 µM (active) in assay [13]; 12.6 µM (active) in assay [19]; 12.6 µM (active) in assay [14]. Besides, the Potency is 10.7 µM (active) in [15], 11.2 µM (active) in [16], 12.6 µM (active) in [17] and 12.6 µM (active) in assay [18].
In the case of `CC(C)CCCC(C)C1CC(=O)C2=C3CCC4CC(O)CCC4(C)C3CCC21C` (stereo unspecified), the Potency result in assay [1], in assay [2], in assay [3], in assay [5], in assay [6] and in assay [20] was “inactive” in each case. The Potency result in assay [8], in [9], in assay [10], in assay [12], in assay [13] and in [19] was “inactive” in each case. Besides, the Potency entry in [14], in [15], in assay [16], in [17] and in assay [18] was “inactive” throughout.
Regarding `C[C@@H]1CC2C3CCC4=CC(=O)C=C[C@]4(C)[C@@]3(F)[C@@H](O)C[C@]2(C)[C@@]1(O)C(=O)COC(=O)c1cccc(S(=O)(=O)O)c1` (stereo partly specified), the Potency result in [1], in assay [2], in assay [5], in assay [6], in [20] and in assay [7] was “inactive” each time. The Potency result in assay [8], in assay [9], in assay [10], in [11], in assay [12] and in assay [13] was “inactive” in each case. Also, the Potency result in assay [19], in [14], in assay [15], in assay [16], in [17] and in [18] was “inactive” each time.
For the molecule `C[C@]12CC[C@@H]3c4ccc(O)cc4C[C@@H](CCCCCCCCCS(=O)CCCC(F)(F)C(F)(F)F)C3[C@@H]1CC[C@@H]2O` (stereo partly specified), the Potency entry in [1], in [2], in assay [3] and in assay [8] was “inactive” in each case. Further, the Potency is 1.78 µM (active) in assay [4]; 8.91 µM (active) in assay [5]; 8.91 µM (active) in assay [7]; 12 µM (active) in [9]; 4.26 µM (active) in assay [10]; 13.5 µM (active) in [11]. Moreover, the Potency in [12] is 4.78 µM (active); in assay [13], 9.53 µM (active); in assay [19], 2.24 µM (active); in assay [14], 11.2 µM (active); in [15] it was 3.38 µM (active); in [17], 10 µM (active). Further, in assay [18], the Potency is 2.24 µM (active).
With `CC1CN(c2c(F)c(N)c3c(=O)c(C(=O)O)cn(C4CC4)c3c2F)CC(C)N1` (stereo unspecified), the Potency entry in [1], in assay [2], in [3], in [5], in [6] and in assay [20] was “inactive” throughout. Besides, the Potency result in assay [8], in assay [9], in assay [10], in assay [12], in assay [13] and in assay [19] was “inactive” each time. Moreover, the Potency entry in [14], in assay [15], in [16], in assay [17] and in assay [18] was “inactive” in each case.
